# CaV13 FRET inh = Primary screen for inhibitors of IQ motif and Ca2+-dependent inactivation inhibitor domain binding in CACNA1D, Förster resonance energy transfer in living cells, …; 340,000 tested, 0.098% active; AID 743397; inhibition, % at 12.3 µM; HEK cells, CFP/YFP FRET ICDI-IQ, plate reader, 10 min; percent FRET-ratio fall versus neutral wells;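 active = mean replicate inhibition of at least 30% and at least 1% of replicates passing that level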;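 note: 0% = median of the neutral control wells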
# GC-A act = GC-A (human) enzyme activation | 370,000 tested, 0.14% active | activation, % at 10 µM | HEK293 GC-A cells, cGMP TR-FRET, EC30 ANP; 0% at EC30 ANP, 100% saturating ANP; in the data active = activation above about 40%
# Target sequence (P16066 whole entry, looked up): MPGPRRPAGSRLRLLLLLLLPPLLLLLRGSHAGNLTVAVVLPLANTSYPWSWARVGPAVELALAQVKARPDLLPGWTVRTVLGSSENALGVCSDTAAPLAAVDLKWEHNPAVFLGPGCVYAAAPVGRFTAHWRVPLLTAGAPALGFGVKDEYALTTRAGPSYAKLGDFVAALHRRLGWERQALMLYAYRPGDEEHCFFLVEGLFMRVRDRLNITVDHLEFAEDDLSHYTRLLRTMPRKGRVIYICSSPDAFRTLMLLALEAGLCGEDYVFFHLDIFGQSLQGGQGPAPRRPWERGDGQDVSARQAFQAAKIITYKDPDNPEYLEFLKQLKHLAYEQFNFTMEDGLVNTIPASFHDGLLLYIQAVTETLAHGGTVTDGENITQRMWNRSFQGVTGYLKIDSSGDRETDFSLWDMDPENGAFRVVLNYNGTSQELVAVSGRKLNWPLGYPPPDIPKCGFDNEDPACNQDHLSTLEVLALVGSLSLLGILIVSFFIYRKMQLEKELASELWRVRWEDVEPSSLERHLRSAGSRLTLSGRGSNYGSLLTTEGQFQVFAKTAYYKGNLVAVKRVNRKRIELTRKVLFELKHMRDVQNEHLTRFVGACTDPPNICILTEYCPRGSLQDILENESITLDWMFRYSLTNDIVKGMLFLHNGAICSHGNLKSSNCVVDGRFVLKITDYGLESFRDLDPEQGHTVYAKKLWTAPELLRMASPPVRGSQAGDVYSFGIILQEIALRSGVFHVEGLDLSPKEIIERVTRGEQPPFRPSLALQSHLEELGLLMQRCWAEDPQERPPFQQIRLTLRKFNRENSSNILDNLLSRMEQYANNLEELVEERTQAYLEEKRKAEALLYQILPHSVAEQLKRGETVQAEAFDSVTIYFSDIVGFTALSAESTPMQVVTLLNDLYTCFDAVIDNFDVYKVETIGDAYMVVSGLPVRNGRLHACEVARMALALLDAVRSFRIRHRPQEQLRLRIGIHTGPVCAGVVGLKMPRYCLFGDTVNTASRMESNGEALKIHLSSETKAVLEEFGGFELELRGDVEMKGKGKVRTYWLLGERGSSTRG
# NPR2 activator = GC-B (human) receptor activation. P20594. HEK293-GC-B cells, CNP EC30, cGMP TR-FRET; 0% at EC30 CNP, 100% saturating CNP. activation, % at 10 µM. 370,000 tested, 0.11% active. AID 1920062;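 active = activation at 10 µM reaching about 35% in either raw or pattern-adjusted values, limit read from the data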
# Rin1 Abl inh = inhibitors of human Rin1-Abl protein interaction | 360,000 tested, 0.4% active | P00519+Q13671 | TR-FRET Rin1/Abl binding, biochemical | inhibition, % at 7.35 µM; in the data active = inhibition above about 5%, passing the limit was not always enough
# * marks the source's active call; other numbers are inactive results; x = not tested or not shown; + = active, no number; ! = not confirmed by another sample. Shown are actives, neighbours in structure and some others; about 0.67% of the full set was active somewhere.
SMILES,CaV13 FRET inh,GC-A act,NPR2 activator,Rin1 Abl inh
CCCOC(=O)c1ccc(NC(=O)CCOc2ccccc2)cc1,-8,3,-2,1
CCC(C)N1C(=O)CCC1C(=O)N1CCN(c2ccc(F)cc2)CC1 (stereo not drawn),-5,3,10,-5
CC1CN(c2ccc([N+](=O)[O-])c(NCCOc3ccccc3)c2)CCN1 (stereo not drawn),-3,44*,22,-7
CCC(=O)Nc1sc2c(c1C(N)=O)CCN(Cc1ccccc1)C2,48*,-1,-4,-1
Cc1cccc(Cn2c(NC3CCCC3)nc3c2c(=O)[nH]c(=O)n3C)c1,-7,20,10,-4
Cc1cnc(NC(=O)C2CC(=O)N(c3cccc(Cl)c3)C2)s1 (stereo not drawn),-5,14,37*,3
Cc1ccnc(N2C(=O)c3cccc4c([N+](=O)[O-])ccc(c34)C2=O)c1,-7,x,x,-12
N#Cc1ccc(OCC(=O)OCC(=O)N2CCc3ccccc32)cc1,35*,1,3,-4
CCC(=O)Nc1cc(C(=O)OCC(=O)c2ccc(Cl)cc2Cl)ccc1C,-6,57*,2,0
Cc1c(C(=O)NCc2cccc([N+](=O)[O-])c2)sc(=O)n1Cc1ccc(F)cc1,8,-2,-5,-2
CCCCOc1ccc(C(=O)NCC(=O)OC2CCOC2=O)cc1 (stereo not drawn),x,57*,3,0
Cc1cc(C)c(S(=O)(=O)N2CCCC(C(=O)N3CCCC3)C2)c(C)c1 (stereo not drawn),-6,0,2,-2
CCOC(=O)CS(=O)(=O)c1nc(-c2ccccc2)cc(C(F)(F)F)n1,-4,54*,10,0
Cc1ccc(C2NC(=O)CCC2[N+](=O)[O-])cc1 (stereo not drawn),-4,-2,2,9
Cc1ccc(-n2c(SCC(=O)Nc3ccc(S(=O)(=O)Nc4cc(C)nc(C)n4)cc3)nnc2-c2cccs2)cc1,x,3,-5,x
C=CCn1c(C)cc(C(=O)Cn2ncc(Cl)c(Cl)c2=O)c1C,-5,38,49*,0
Cc1cccn2c(=O)c3cc(C(=O)NCCc4ccccc4)c(=N)n(Cc4ccco4)c3nc12,-3,20,9,-7
COCCNC(=O)c1cc2c(=O)n3cccc(C)c3nc2n(Cc2ccncc2)c1=N,43*,11,0,-3
COc1ccc(NS(=O)(=O)c2cccc(C(=O)NC3CCN(Cc4ccccc4)CC3)c2)cc1,x,-2,0,-1
Cc1noc(NS(=O)(=O)c2ccc(NC(=O)CSc3ncccn3)cc2)c1C,8,2,-3,-3
C=CCSc1nnc2nc3c(nn12)c1cc(C)ccc1n3CC=C,-3,50*,51*,-12
COc1ccc(CN2C(=O)N3Cc4ccccc4C3CS2(=O)=O)cc1 (stereo not drawn),x,-4,-1,x
Nc1ccc(C#Cc2ccc3c(=O)c4ccccc4oc3c2)cc1,106*,5,5,4
O=c1[nH]c2ccccc2nc1/C=C/c1ccccc1,+,1,-4,0
CCc1ccc(S(=O)(=O)N2CC(=O)Nc3ccccc32)cc1,-10,-5,-1,2
SMILES,CaV13 FRET inh,GC-A act,NPR2 activator,Rin1 Abl inh
Cc1c(C(=O)NCc2ccc3c(c2)OCCO3)sc(=O)n1Cc1ccccc1F,73*,0,-8,2
O=C(COc1ccc(-c2ccccc2)cc1)N1CCCC1,-5,4,-7,0
Cc1c(Cl)ccc2sc(NC(=O)C3CC3)nc12,-7,55*,-7,-2
CC(=O)Nc1nc2c(C)c(Cl)ccc2s1,-6,49*,-3,0
CC(C)C[C@@H]1COc2cc(Br)ccc2S(=O)(=O)N1Cc1cn(CC2CCCCC2)nn1,x,2,11,x
COC(=O)c1ccc(Cn2ccc3ccc(-c4ccc5ccn(C(=O)c6ccccc6OC)c5c4)cc32)cc1,x,2,1,x
O=C1OCCC1Sc1nnnn1-c1ccccc1 (stereo not drawn),-4,-2,1,-1
O=C(COC(=O)c1cc(S(=O)(=O)N2CCCCC2)ccc1N1CCOCC1)c1ccccc1Cl,64*,0,13,2
O=C(Cn1ncc(Cl)c(Cl)c1=O)c1ccc(Cl)cc1,-6,70*,22,2
N#CC1=C(N)OC2=C(C(=O)CCC2)C1c1cc2c(cc1Br)OCO2 (stereo not drawn),60*,-3,-2,-4
Cc1c(NC(=O)c2cc3c(s2)-c2ccccc2OC3)cccc1[N+](=O)[O-],-3,39,59*,-2
COc1ccc(C2=Nn3c(nnc3C3CCCCC3)SC2)cc1,x,-4,9,x
COc1ccc(COc2cc(-c3cccc(OC)c3)nc3ccc(NC(=O)C(C)C)cc23)cc1,-4,52*,55*,2
Cc1noc(C)c1S(=O)(=O)N(CC(=O)N1CCCCCC1)c1ccc(C(C)C)cc1,51*,-9,-6,-1
O=c1[nH]cnc2c1C(c1ccc(Cl)cc1)c1c(nc[nH]c1=O)O2,x,x,x,7.7*
CCOC(=O)C1CCN(C(=O)c2ccc3c(=O)n4nc(Nc5ccccc5)sc4nc3c2)CC1,-12,34,40*,-7
O=C(N/N=C1\CCCc2ccccc21)c1ccccc1Cl,-4,-2,3,2
O=C1CCS/C(=N\N=C\c2ccc(Cl)cc2Cl)N1,-5,56*,-5,1
CCOc1ccccc1CNCCNCC(C)O (stereo not drawn),-3,-1,1,1
Cc1ccc(Cn2c(C)c(C(=O)NCc3cccc(C(F)(F)F)c3)sc2=O)cc1,-12,2,1,1
Cc1ccc(/C=C2/NC(=O)N(Cc3ccccc3F)C2=O)o1,-18,60*,42*,2
C[C@H](O)[C@@H]1CN2CCc3c([nH]c4c(-c5ccccc5)cccc34)[C@@H]2C[C@@H]1N(C)CC1CCCCC1,x,0,-2,x
CCOC(=O)Cc1cc(=O)n2[nH]c(C)c(-c3ccccc3)c2n1,-4,36,43*,-1
Oc1cccc(/C=N/N2CCCCC2)c1O,-18,-1,5,2
CCN(CC)c1ncnc2c1ncn2[C@H]1CN(Cc2ccc(Cl)cc2)C[C@@H](CO)O1,-10,-4,0,3
COCCCn1c(=N)c(C(N)=S)cc2c(=O)n3cccc(C)c3nc21,14,15,-2,-3
COc1ccc(CCNC(=O)c2cc(S(=O)(=O)N3CCCCC3)c[nH]2)cc1OC,43*,0,-5,0
COc1cccc(C2(O)CCN(C(=O)C(C)C)CC2)c1,-4,0,0,-3
NC(=O)c1c(NC(=O)c2ccccc2)sc2c1CCN(Cc1ccccc1)C2,+,0,-5,-2
O=C(NCc1cc(C(F)(F)F)ccc1Cl)c1cccc2c1C(=O)c1ccc(Cl)cc1S2(=O)=O,36*,-1,2,x

# Source: PubChem
